Screening results (PubChem BioAssay)
Compounds with a hit are over-represented: about 7% of the library has one in this group of screens.
KLK7 zymogen act: proKLK7 (human) activation, primary screen. P49862. purified proKLK7, EDANS-DABCYL substrate fluorescence; 100% is mature enzyme control, 0% vehicle. activation, % at 7 µM. 0.9% of 370,000 active;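 active = activation above the mean of all tested compounds plus 3 SD, computed per campaign excluding outliers beyond control limits, cut at about 13% in these data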
Target sequence (P49862 whole entry, looked up): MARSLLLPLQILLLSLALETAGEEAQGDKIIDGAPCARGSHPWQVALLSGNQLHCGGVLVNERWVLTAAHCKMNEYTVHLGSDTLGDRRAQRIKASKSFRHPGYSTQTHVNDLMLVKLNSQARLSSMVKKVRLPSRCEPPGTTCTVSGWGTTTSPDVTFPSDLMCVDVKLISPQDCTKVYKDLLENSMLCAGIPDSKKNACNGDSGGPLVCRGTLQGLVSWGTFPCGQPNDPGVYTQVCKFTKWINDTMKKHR
ADAM10 inh: inhibits human ADAM10; O14672; AID 720582; recombinant ADAM10, EDANS/DABCYL FRET peptide cleavage, 3 h; inhibition, % at 7 µM; 0.62% of 370,000 active;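 active = inhibition above a per-campaign cutoff equal to the mean of compounds falling between control-based bounds plus 3 SD, cut at about 20% in these data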;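 also: 0% = DMSO wells while the 100% control is not disclosed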
ADAM17 inh: ADAM17 inhibition, QFRET primary screen | inhibition, % at 6.95 µM | AID 720648 | 0.83% of 370,000 active | P78536 | recombinant ADAM17, EDANS/DABCYL FRET peptide cleavage;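 active = inhibition above the mean of compounds lying between control limits plus 3 SD, set per campaign, cut at about 8.5% in these data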;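 also: 0% = DMSO-only wells as the low control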
NR3A LBD binder: modulates the human NR3A ligand-binding domain; NR3A LBD differential scanning fluorimetry, Tm shift; 0% = protein alone, 100% = glycine-bound protein; Tm shift relative to glycine control, % at 25 µM; 2.5% of 340,000 active;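 active = melting temperature shift of at least 10% of the positive control shift, at one fixed dose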
rCAG RNA binder: binds r(CAG) RNA repeats; r(CAG) RNA repeat, TO-PRO-1 dye displacement fluorescence; inhibition, % at 3 µM; 1.3% of 370,000 active; AID 651821;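 active = inhibition above the plate cutoff, the mean of all test compounds on that plate plus 3 SD, cut at about 35% in these data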;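 also: 0% = DMSO alone and 100% = 100 µM mitoxantrone as full dye displacement; higher means more dye released from RNA so lower well fluorescence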
AHR activator: human AHR activation | P35869 | AHR-responsive luciferase reporter cells, luminescence | activation, % at 5 µM | 2.5% of 320,000 active; in the data active = activation above about 47%;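 also: 0% = vehicle wells and 100% = reference agonist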
rCAG bind conf: r(CAG) RNA repeat binding, confirmation. TO-PRO-1 dye displacement fluorescence. shares compounds with rCAG RNA binder. inhibition, % at 3 µM. 70% of 4,300 active;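 active = inhibition above a per-plate cutoff, the mean inhibition of sample wells plus 3 SD, cut at about 35% in these data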;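 also: loss of TO-PRO-1 fluorescence as compound displaces dye from 1x1 AA loop RNA; 0% = DMSO only wells and 100% = 100 µM mitoxantrone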
DNA CAG counter: DNA CAG dye complex inhibition counter-screen; shares compounds with rCAG RNA binder; d(CAG) DNA oligo TO-PRO-1 dye displacement, fluorescence; inhibition, % at 3 µM; 94% of 4,300 active; AID 652068;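 active = inhibition above its plate's cutoff, the mean test-well inhibition plus 3 SD, cut at about 4.8% in these data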;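 also: 0% = DNA dye mix with DMSO and 100% = 100 µM mitoxantrone; hits displace the dye from DNA and so lower well fluorescence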
DNA CAG DR: disrupts DNA CAG TO-PRO-1 complex in dose response; shares compounds with rCAG RNA binder; DNA CAG/GTC duplex TO-PRO-1 dye displacement fluorescence; IC50, µM; 20% of 250 active; in the data active = IC50 below about 10 µM
* marks the source's active call; other numbers are inactive results; i = inactive; / = no result given.

SMILES	KLK7 zymogen act	ADAM10 inh	ADAM17 inh	NR3A LBD binder	rCAG RNA binder	AHR activator	rCAG bind conf	DNA CAG counter	others
COc1ccc(CCn2c(O)cc3nn(-c4nc5ccccc5s4)c(=O)c-3c2C)cc1	0	-1	1	2	67*	2	84*	51*
OC1CCN(c2cc(-c3ccccc3)nc3cc(-c4ccc(F)cc4)nn23)CC1	-36	-311	-104	-30	3	2	/	/
NNC(=O)c1cccn(Cc2cccc(C(F)(F)F)c2)c1=O	6	-5	-6	-1	1	9	/	/
CC(=O)NNc1cc(C)nc(N)n1	0	9	-4	-1	66*	-2	3	1
C[C@@H]1CN([C@@H](C)CO)C(=O)CCCn2nncc2CO[C@H]1CN(C)S(=O)(=O)c1ccccc1F	0	-15	-1	/	-1	/	/	/
Cc1ccc(-n2c(O)c(/C=N/Nc3ccc(S(=O)(=O)N4CCOCC4)cc3[N+](=O)[O-])c3ccccc3c2=O)c(C)c1	4	-261	-76	-1	66*	1	88*	71*
C=C(C)COc1ccc(-c2nc(N)nc(C)c2-c2ccc(OC)cc2)c(O)c1	-1	-19	-6	-12	1	33	/	/
CSc1nsc2nc(=O)c(/C=C3\C(C)=Nc4ccc(C)cc43)c(N)n12	-1	-3	-5	21*	66*	12	46*	12*
CCN(C)c1nc(C)nc2c1nnn2Cc1ccccc1	0	-2	0	/	1	/	/	/
O=C(Nc1cccc(-c2cn3ccccc3n2)c1)c1cnccn1	0	4	-6	1	-1	46	/	/
COc1ccc(-n2c(SCC(=O)NC3CCCCCC3)nnc2-c2ccncc2)cc1	0	-6	-3	/	3	/	/	/
O=C1c2ccccc2/C(=C\c2ccc(Br)s2)N1c1ccccc1	-6	-80	-20	-12	5	21	/	/
Nc1cccc2[nH]c(C(F)(F)F)nc12	3	-9	-4	4	70*	11	61*	33*
Cc1ccc2nc(-c3ccc(NC(=S)NC(=O)C(C)C)cc3)sc2c1	0	-83	-27	-5	3	-2	/	/
CC(=O)N1CCc2cc(S(=O)(=O)NCCC(=O)NCc3ccc(Cl)cc3)ccc21	1	1	0	/	7	/	/	/
O=C(O)COc1ccccc1/C=N/NC(=O)c1cccc(S(=O)(=O)Nc2cccc(Cl)c2)c1	0	5	3	-1	48*	3	30	8.7*
Cc1ccc([C@@H]2CC=C(C(=O)O)[C@H](c3ccccc3)N2S(=O)(=O)c2ccccc2C)cc1	1	-8	-4	1	55*	-1	57*	20*
Cc1[nH]n(-c2ccccc2)c(=O)c1C=Nc1ccc(S(=O)(=O)Nc2nccs2)cc1	-1	-4	-1	-3	43*	8	41*	13*
COc1ccc(/C=C2/SC(=S)N(NS(=O)(=O)c3ccccc3)C2=O)cc1	0	4	1	-5	74*	-1	66*	29*
CC(=O)Nc1ccc(-c2cc(-c3ccc(NC(C)=O)cc3)nc(-c3ccccc3)n2)cc1	-3	-28	-11	/	6	2	/	/
O=C(Nc1ccc(Cl)cc1)c1cc(S(=O)(=O)Nc2ccccn2)ccc1Cl	0	-20	1	-14	15	0	/	/
CCCCCN1CC(=O)N2C(C)c3[nH]c4ccccc4c3C[C@H]2C1=O (stereo not given in full)	11	6	-6	-2	2	-1	/	/
COc1cc(OC)cc(C(=O)NNC(=O)CCNS(=O)(=O)c2ccc(Br)cc2)c1	0	-4	-13	0	6	2	/	/
CC(C)(C)C(=O)c1c(N)[nH]c(C(=O)c2ccccc2)c1-c1ccc([N+](=O)[O-])cc1	1	-6	-1	/	5	/	/	/
COc1ccc(C(=O)Nc2ccc(C(=O)O)cc2NC(=O)c2ccc(OC)cc2)cc1	0	-1	-1	1	36*	/	20	3
SMILES	KLK7 zymogen act	ADAM10 inh	ADAM17 inh	NR3A LBD binder	rCAG RNA binder	AHR activator	rCAG bind conf	DNA CAG counter	others
CCCC(C)Sc1nc2c([nH]1)c(=S)n(C)c(=O)n2C (stereo not given)	1	-8	4	-3	2	/	/	/
Cc1cccc(NC(=S)NNC(=O)COc2ccc(Cl)cc2Cl)c1	0	16	4	2	45*	-3	33	10*
CC(C)(C)c1ccc(-c2nnc(SCC(=O)c3ccc4ccccc4c3)n2-c2ccc(Cl)cc2)cc1	0	-1	-1	/	8	/	/	/
O=C(O)c1cccc(NC(=O)c2cccc(S(=O)(=O)N3CCc4ccccc4C3)c2)c1	0	-15	-3	0	37*	1	23	4.5*
C/C(O)=C(/C#N)c1nc2ccccc2[nH]1	0	3	1	0	-1	21	/	/
CCc1nnc(NS(=O)(=O)c2ccc(NC(=O)c3cccc(Cl)c3)cc2)s1	1	6	3	-2	54*	-1	50*	10*	DNA CAG DR=>30
O=C(Cc1ccc(Cl)cc1)Nc1ncc([N+](=O)[O-])s1	0	2	-1	-7	6	/	/	/
CCOc1ccc(NS(=O)(=O)c2ccc(NS(=O)(=O)c3ccccc3)cc2)cc1	0	4	3	2	36*	6	19	2
CCOC(=O)c1sc(N2C(=O)C(O)=C(C(=O)c3ccc(C)o3)C2c2cccc([N+](=O)[O-])c2)nc1C (stereo not given)	0	7	2	-2	55*	-1	78*	42*
Cc1ccc2nc(N/C(=N/S(=O)(=O)c3cccs3)c3ccccc3Cl)sc2c1	0	16	2	0	71*	-2	51*	19*
CCc1nnc(NS(=O)(=O)c2ccc(N3C(=O)C4CC=C(Cl)CC4C3=O)cc2)s1 (stereo not given)	-1	-4	0	-2	49*	0	26	7.6*
OCC1(CCOc2ccccc2)CCN(Cc2nc3ccc(F)cc3[nH]2)CC1	0	-6	-2	-1	-7	6	/	/
COc1ccc(OCC(=O)NC(=S)Nc2ccc(S(=O)(=O)Nc3cc(OC)nc(OC)n3)cc2)cc1	0	4	2	-9	52*	2	53*	20*
COc1cc(/C=C2\C(=N)N3N=C(S(C)(=O)=O)SC3=NC2=O)ccc1OC(=O)c1ccco1	0	-41	-14	1	43*	1	80*	48*
